# Reference: PubChem BioAssay AID2685 (National Center for Advancing Translational Sciences (NCATS), 2010)
# The campaign covered roughly 320,000 compounds. About 2,100 (0.66%) were called active. About 53% were inconclusive and are not listed. The call rests on the fitted dose curve; in most records, active means well fitted inhibition curve with a large enough effect in the signal ratio, with a control signal flat (not every such curve was filed as active); inconclusive means small, poorly fitted or top-dose-only effect, or effect the other way, or a change in a side signal; inactive means flat fitted curve, though single readings scatter; the % refers to the signal ratio. The sample as a whole holds a higher share of actives than the screen did.
# Test: qHTS Assay for Lipid Storage Modulators in Drosophila S3 Cells;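 on cell number change: cells counted by Cell Tracker Red CMTPX staining in the red channel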
# Conditions: BODIPY lipid droplet fluorescence, 18-24 h, cells fed with added oleic acid; cell number change: measured here: cell count max response; series mostly up to 46.1 µM
# Summary of the method: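 Laser-scanning cytometry quantifies lipid droplet accumulation (500–530 nm total intensity; droplet/cell object ratio) in oleic acid-fed (400 uM added) Drosophila S3 cells treated with a concentration series. 20 uM Triacsin C defined 100% inhibition.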
# Potency means the concentration at half of the fitted maximal effect.
SMILES,Potency,cell number change [%]
COc1ccc(CC(NC(C)=O)C(=O)NC2CCN(c3nnnn3-c3ccccc3)CC2)cc1OC (configuration not stated),inactive,-4.36
COc1cc(/C=C/C(=O)N2C(=O)c3cccc(N)c3C2=O)cc(OC)c1OC,5.17 µM (active),-14.5
O=C(C1COc2ccccc2O1)N1CCCC1 (configuration not stated),6.51 µM (active),0.347
Cc1ccccc1S(=O)(=O)NCC1CCCO1 (configuration not stated),inactive,-3.81
Cc1cc(CN2CCC(N3CCC(C(=O)NC4CC4)CC3)CC2)cc(C)c1O,inactive,-10.6
C=CCN(C(=O)c1csnn1)C(C(=O)NC1CCCC1)c1ccc(Cl)cc1 (configuration not stated),inactive,-41
CC(=O)Nc1nc2cc([N+](=O)[O-])ccc2s1,inactive,-7.82
CCOc1ccc(NC(=O)c2cc(S(=O)(=O)N3CCOCC3)cs2)cc1,inactive,-10.9
COc1ccc(NC(C)=O)cc1S(=O)(=O)NC(Cc1ccccc1)C(=O)NCc1ccccc1C (configuration not stated),1.84 µM (active),-19.4
O=C(Nc1cccnc1)c1ccc([N+](=O)[O-])o1,inactive,
C=CCNC(=S)NNC(=O)C(CC(C)C)CC(C)O (configuration not stated),inactive,1.94
COc1cc(NC(=O)CSc2nnnn2C2CCCC2)cc(OC)c1,inactive,5.13
CCn1c(=O)n(CC)c2cc(N3CCCC3)c(NC(=O)c3ccc(C)cc3)cc21,inactive,-23.8
C#CCOCCOCCOCCNc1nc(N2CCN(C(=O)[C@H](CCC(=O)O)n3cc(C(N)[C@H](C)CC)nn3)CC2)nc(N2CCN(C(=O)[C@H](CCC(=O)O)n3cc(C(N)[C@H](C)CC)nn3)CC2)n1 (some centres not stated),inactive,-3.88
Cc1cc(C)c(OCC(=O)Nc2ccc(S(=O)(=O)N3CCCC3)cc2)c(C)c1,inactive,
COc1ccc(N=C2S/C(=C\c3ccco3)C(=O)N2CC(C)C)cc1,inactive,-0.418
COc1ccc(C(=O)NC(C)C2CC3CCC2C3)c(OC)c1 (configuration not stated),inactive,14.1
O=C(CNS(=O)(=O)c1cccc2nonc12)NCc1ccc(F)cc1,inactive,
Cc1[nH]n(-c2ccccc2)c(=O)c1C(=O)c1ccc(Cl)cc1,inactive,-16
CN=C1S/C(=C\c2ccc(SC)cc2)C(=O)N1C,0.13 µM (active),4.2

SMILES,Potency,cell number change [%]
CC(=O)N(C(C)=O)c1nc(-c2ccccc2)cn1/N=C/c1ccccc1,1.64 µM (active),-51.6
CC(=O)Nc1ccc(S(=O)(=O)NNC(=O)C(=O)NNc2ccccn2)cc1,inactive,-5.03
CC(C)Cn1c(/C=N/Nc2nc3ccccc3[nH]2)nc2ccccc21,inactive,-7.46
COc1ccc(CNC(=O)CCC(=O)Nc2nnc(CC(C)C)s2)cc1,inactive,5.14
CCOC(=O)CSc1nc(=O)n2ccccc2n1,inactive,-9.97
O=S(=O)(c1ccccc1)N1CCN(c2cccc(Cl)c2)CC1,inactive,-13.5
CCc1cc(C(=O)Nc2ncccc2O)sc1C,inactive,-6.68
CCn1nc(C)cc1C(=O)NC1CCCc2c1cnn2-c1ccc(C)c(C)c1 (configuration not stated),inactive,-8.5
COc1cc(NC(=O)c2ccccc2)c(OC)cc1NC(C)=O,inactive,-0.51
COc1ccc(N2CCN(C(=O)C3CCN(S(=O)(=O)c4ccc5c(c4)oc(=O)n5C)CC3)CC2)cc1,inactive,
COc1cccc(NC(=O)CSc2nnnn2C2CCCC2)c1,8.2 µM (active),-5.13
O=C(NCCCN1CCCC1=O)c1cc(S(=O)(=O)N2CCOCC2)ccc1Cl,inactive,15
Cc1ccc(C2CC(C(F)F)n3ncc(C(=O)Nc4c(C)nn(Cc5c(F)cccc5Cl)c4C)c3N2)cc1 (configuration not stated),inactive,11
COC(=O)[C@@H](Cc1ccc(O)cc1)NC(=O)[C@H]1CCC(=O)N1C(=O)OCc1ccccc1,inactive,-3.5
N#Cc1c(C(F)(F)F)cc(-c2ccc(F)cc2)nc1SCC(=O)O,inactive,0.873
O=C(Nc1ccccc1C(=O)NCCCN1CCOCC1)c1ccccc1,inactive,15.2
CC(=O)c1cccc(NC(=O)N2CCCCCC2)c1,inactive,-8.42
CCn1c(COc2ccccc2C(N)=O)nc2ccccc21,inactive,-13.5
CC(C)c1ccc2c(c1)C1Cc3ccccc3C1N2 (configuration not stated),9.2 µM (active),
CN1C(=O)/C(=C/c2ccccc2Cl)Sc2ccc(C(=O)NCc3cccnc3)cc21,inactive,-7.77

SMILES,Potency,cell number change [%]
O=C(CCc1c[nH]c2ccccc12)N1CCCCCCC1,inactive,-19.1
NC(=O)/C=C\c1cn(-c2ccccc2)nc1-c1ccc2c(c1)OCCO2,inactive,13.6
Cc1ccc(S(=O)(=O)CCc2nc3ccccc3s2)cc1C,18.4 µM (active),19.6
COc1cccc(-c2cc(C(=O)NCC3CCCO3)c3cc(Br)cc(C)c3n2)c1 (configuration not stated),inactive,-7.43
COc1ccc(NC(=O)CN2CCCN(S(=O)(=O)c3ccc(F)cc3)CC2)c(OC)c1,inactive,0.557
Cc1ccc(NS(=O)(=O)c2ccc3c(c2)oc(=O)n3C)cc1C,inactive,5.19
c1ccc(CN(Cc2ccco2)C(c2ccncc2)c2nnnn2C2CCCC2)cc1 (configuration not stated),inactive,
CSc1cccc(NC(=O)N2CCc3ccc(NC(=O)c4ccccn4)cc3C2)c1,inactive,-11.2
CNc1oc(-c2ccc(F)cc2)nc1S(=O)(=O)c1ccccc1,inactive,11.1
Cc1ncoc1C(=O)NCc1ccccc1Cl,inactive,-13.1
COc1ccc(CCNC(=O)C(=O)Nc2nccs2)cc1OC,inactive,
CCOC(=O)c1cc(-c2ccccc2)n(Cc2cc(CC)no2)n1,18.4 µM (active),-3.23
CCOc1ccc(C(C)=O)cc1CN1C(=O)NC2(CCCCCC2)C1=O,0.13 µM (active),3.15
NC(=O)CCC(=O)N1CCCC(C(=O)c2ccc3c4c(cccc24)CC3)C1 (configuration not stated),inactive,12.7
CC(C)(C)c1ccc(C(=O)NCC(=O)N2CCCC2)cc1,inactive,12.2
CCCN1CCC(NC(=S)Nc2ccc(S(N)(=O)=O)cc2)CC1,inactive,-2.79
CCOc1ccc(/C=C2\SC(=S)N(CCC(=O)Nc3ccc(C(=O)O)cc3)C2=O)cc1,inactive,8.29
Cc1c(C(=O)NCCCN2CCCC2=O)oc2ccc(S(=O)(=O)N3CCOCC3)cc12,inactive,-0.135
O=C(CCCN1C(=O)/C(=C\c2cccs2)SC1=S)Nc1cc([N+](=O)[O-])ccc1O,inactive,
CCOc1ccc(N(CC(=O)NC2CCCCCC2)S(=O)(=O)c2ccccc2)cc1,inactive,24.3
